The list is not random: actives were taken first. Their share in the collection is about 13%.
USP8 inh – inhibitors of human USP8 deubiquitinase | purified USP8, Ub-rhodamine cleavage fluorescence, 30 min | inhibition, % at 20 µM | 4.2% of 47,000 active | AID 1645853
USP28 inh – human USP28 deubiquitinase inhibition | 3% of 47,000 active | inhibition, % at 25 µM | purified USP28, Ub-rhodamine cleavage fluorescence, 30 min | AID 1645857
USP30 inh – human USP30 deubiquitinase inhibition; 5.3% of 47,000 active; purified USP30, Ub-rhodamine cleavage fluorescence; inhibition, % at 25 µM; AID 1645860; Q70CQ3
Target sequence (Q70CQ3 whole entry, looked up): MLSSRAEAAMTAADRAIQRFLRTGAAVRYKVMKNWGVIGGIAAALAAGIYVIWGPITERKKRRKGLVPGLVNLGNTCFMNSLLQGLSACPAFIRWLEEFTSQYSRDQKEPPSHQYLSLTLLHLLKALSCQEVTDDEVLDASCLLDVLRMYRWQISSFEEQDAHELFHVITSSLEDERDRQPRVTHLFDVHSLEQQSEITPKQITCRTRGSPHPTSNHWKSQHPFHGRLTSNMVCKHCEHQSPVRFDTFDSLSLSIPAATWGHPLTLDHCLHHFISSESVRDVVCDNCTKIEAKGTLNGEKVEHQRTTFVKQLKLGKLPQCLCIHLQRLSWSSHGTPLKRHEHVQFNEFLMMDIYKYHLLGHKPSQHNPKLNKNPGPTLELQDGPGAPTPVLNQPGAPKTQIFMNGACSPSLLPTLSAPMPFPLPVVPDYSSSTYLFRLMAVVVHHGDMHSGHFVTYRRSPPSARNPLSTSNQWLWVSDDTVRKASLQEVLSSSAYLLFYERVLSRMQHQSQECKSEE
USP17 block – inhibitors of human USP17 deubiquitinase; A8MUK1; purified USP17, Ub-rhodamine cleavage fluorescence, 3 h; inhibition, % at 50 µM; 6.5% of 47,000 active
Large screens that a line does not name were inactive. Rule as the data show it: active = inhibition above about 30%; inactive = the rest.

O=C(COc1coc(CN2CCc3ccccc3C2)cc1=O)Nc1cccc(F)c1	USP8 inh 30.4
Cn1c(=O)n(Cc2ccc(F)cc2)c(=O)c2cnc(-c3cccnc3)nc21	none
O=C(c1cccc(N2C(=O)CCS2(=O)=O)c1)N1CCN(c2ccccc2F)CC1	none
CCc1ccccc1NC(=O)Cn1c(=O)n(CCC(=O)NCC2CCCO2)c(=O)c2cc(OC)c(OC)cc21 (stereo unspecified)	USP17 block 30
CCN1CCN(CCNC(=O)c2ccc(N3CCc4ccccc43)s2)CC1	none
CCN(CC)c1ncnc2c1sc1nc(-c3ccccc3)c3c(c12)CCC3	none
CN(C)S(=O)(=O)c1cccc(C(=O)OCc2ccccc2C#N)c1	USP28 inh 36
COc1ccccc1-c1cnn2c1NC(=O)CC2C(=O)Nc1ccc2c(c1)OCO2 (stereo unspecified)	none
O=C(Nc1ccc2[nH]c(=O)[nH]c2c1)c1cc2c(s1)CCCCC2	USP8 inh 53
CC(C)(C)c1ccccc1NC(=O)c1ccc2c(c1)SC1=NS(=O)(=O)CCN12	USP28 inh 31.1
O=C(CCCCn1c(=O)[nH]c2ccccc2c1=O)Nc1ccc(Oc2ccccc2)cc1	none
Cc1noc(C)c1CSc1ncccc1C(=O)Nc1ccnn1Cc1cccnc1	none
COc1ccc(N2CCN(c3nccc4ccc(C(=O)Nc5ccc(OC)c(OC)c5)cc34)CC2)cc1	none
CC1OC2CC(O)C1(O)C1=C2C(=O)c2c(O)c3c(c(O)c2C1=O)[C@H](C)O[C@H]1CC(=O)O[C@@H]31 (stereo partly specified)	USP17 block 56
O=C(NCC1(O)CCc2ccccc21)c1ccc2c(c1)OCO2 (stereo unspecified)	USP30 inh 33.2
O=C(Nc1ccc(OC(F)(F)F)cc1)NC1Cc2ccccc2C1	USP8 inh 42
Cc1ccc(-c2nc(-c3ccnc(N4CCCC4)c3)no2)s1	none
CC(Sc1nnc(-c2cccc(S(=O)(=O)N3CCOCC3)c2)n1C1CCCC1)C(=O)N1CCc2ccccc21 (stereo unspecified)	none
O=C(c1[nH]nc2c1CCc1ccccc1-2)N1CCC(Cc2ccccc2)CC1	none
CC(C)CN1C[C@@H]2[C@@H](C(=O)NC(C)C)CCS(=O)(=O)[C@@H]2C1	none
O=C(Nc1ccc(-c2nnc3n2CCCCC3)cc1)c1ccc2c(c1)OCO2	USP28 inh 71
Cc1nc(-c2ccc(C)c(S(=O)(=O)Nc3ccccc3C)c2)no1	none
COC(=O)c1ccc2c(=O)n(-c3ccccc3)c(N3CCN(C)CC3)nc2c1	none
O=C(Nc1ccc2c(c1)OCCO2)Nc1ccc2nc3n(c(=O)c2c1)CCCC3	USP28 inh 68, USP17 block 32
CCc1nc2c(NC(=O)NC3CCCCC3)cccn2n1	USP8 inh 32
CCc1cccc(NC(=O)c2cn(CC)c3nc(C)ccc3c2=O)c1	none
N#Cc1oc2ccccc2c1NC(=O)Cc1c(Cl)cccc1Cl	none
O=C(O)c1csc(COc2cc(Cl)cc(Cl)c2)n1	none
CCc1nnc(NC(=O)CN(Cc2ccccc2)S(=O)(=O)c2ccc(Cl)cc2)s1	USP30 inh 55, USP17 block 63
O=C(COC(=O)c1ccc2ccccc2n1)Nc1ccc(F)cc1	none
CCOC(=O)c1cc(C#N)c(NCc2ccccc2OC)nc1-c1ccccc1	none
O=C(CSc1nc(C2CC2)n(-c2ccccc2)n1)Nc1ccc2[nH]c(=O)[nH]c2c1	none
COC(=O)c1ccccc1NC(=O)CSc1nnc(CNc2ccc(F)cc2)n1CC1CCCO1 (stereo unspecified)	USP8 inh 96.0, USP17 block 90.4
CN1CCN(c2ncccn2)CC1c1nnc2ccc(C(=O)NC3CCC3)cn12 (stereo unspecified)	none
O=C(c1cccnc1)N1CCCC2(COCCN(c3cccnc3)C2)C1 (stereo unspecified)	none
COc1ccc(CNC(=O)c2c(-c3ccccc3)nnc3ccccc23)c(OC)c1	none (no result: USP17 block)
CCCCn1c(=O)[nH]c2c(c1=O)C(C)(CC)Cc1ccccc1-2 (stereo unspecified)	none
CC(=O)Nc1ccc(NC(=O)C2CCC(CNS(=O)(=O)c3ccc(F)cc3)CC2)cc1 (stereo unspecified)	USP30 inh 31
CN(C1CCCCC1)S(=O)(=O)N1CCCC(C(=O)NCc2cccc(Cl)c2)C1 (stereo unspecified)	USP30 inh 42
Cc1ccc(NC(=O)C2CCCN(c3cnccn3)C2)cc1 (stereo unspecified)	none
Cc1ccc2c(c1)c(=O)cc(C(F)(F)F)n2C[C@H]1CCCN1C(=O)C1CC1	USP30 inh 41
c1ccc(-c2cc(Nc3c4c(nc5ccccc35)CCCC4)n[nH]2)cc1	USP17 block 44
COc1ccccc1CNC(=O)C1CCCN(S(=O)(=O)Cc2ccc(Cl)cc2)C1 (stereo unspecified)	USP30 inh 30
Cc1ccc(-n2nnc(C(=O)Nc3ccc(C)c(C)c3)c2C)cc1	USP8 inh 39.6
O=C(Nc1cnc(N2CCOCC2)nc1)c1cccc2ccccc12	none
O=C(Nc1cccc(Cl)c1)c1ncn2c1CNS(=O)(=O)c1ccccc1-2	USP28 inh 66, USP30 inh 36, USP17 block 33
COc1ccc(-c2nc(CNC(=O)COc3ccc(C)cc3)cs2)cc1	USP17 block 57
Cc1nn(C)c2c1[C@@H](c1ccc3c(c1)OCCO3)[C@H](NC(=O)c1ccc(Cl)cc1)C(=O)N2	none
CS(=O)(=O)N(CC(=O)N1CC(=O)Nc2ccccc21)c1ccccc1	none
O=C(Nc1ccc(F)c(F)c1)c1ccc2c(c1)ncn2CCN1CCCC1	none
Cc1nccn1-c1cncc(C2CCCN2C(=O)Cc2c[nH]c3ccccc23)n1 (stereo unspecified)	none
O=C(NC(c1ccccc1)c1nnc(N2CCOCC2)o1)c1ccc2c(c1)OCO2 (stereo unspecified)	none
O=C(c1ccccc1F)N1CCN(c2nc(-c3ccc(Cl)cc3)no2)CC1	USP30 inh 43.9
CCN(CC)c1cc(C)c2cc(NC(=O)CCc3ccc(OC)cc3)ccc2n1	USP8 inh 54, USP28 inh 46
Cc1ccn2c(=O)c(NC(=O)COc3ccc(Cl)cc3)c(C)nc2c1	none
O=S1(=O)CCC(S(=O)(=O)Nc2ccc(OCc3ccc(Cl)cc3)cc2)C1 (stereo unspecified)	USP8 inh 56.7, USP17 block 34.7
COc1ccc(C2c3[nH]c4ccccc4c3C[C@@H]3C(=O)N(CCN4CCOCC4)CC(=O)N23)cc1OC (stereo partly specified)	none
Cc1cc(NC(=O)CN2CCC(c3nnc(C)s3)CC2)no1	none
O=C(Cc1ccc(S(=O)(=O)N2CCOCC2)s1)NCc1cccc(Cl)c1	USP8 inh 40
CCC(Sc1cccc(NC(=O)C2CCCCC2)c1)C(=O)Nc1cc([N+](=O)[O-])ccc1C (stereo unspecified)	USP8 inh 62.7
COCCCn1c(C(=O)Nc2ccccc2OC)cc2c(=O)n3ccccc3nc21	USP30 inh 35.1, USP17 block 77.1
CNc1nc2c(c(=O)n1Cc1ccccc1)CN(C(=O)c1ccc(CN)cc1)CC2	USP17 block 59
Nc1ncc(-c2cccc(C(F)(F)F)c2)c(C2CCCCN2)n1 (stereo unspecified)	none
COc1ccc(N(C)C(=O)c2cc3c(=O)n(C)c4ccccc4n3n2)cc1	USP8 inh 82.2
Cc1nc(-c2ccc(C)c(S(=O)(=O)NC(C)C(=O)Nc3ccc(C)c(F)c3)c2)no1 (stereo unspecified)	USP30 inh 36
CC(=O)c1ccc(N2CCN(C(=O)Cn3c(=O)[nH]c4ccccc4c3=O)CC2)cc1	USP17 block 42 (no result: USP28 inh, USP30 inh)
